Experiments:
[1] = molecular target: Serine/threonine-protein kinase 26 (Homo sapiens) (UniProt Q9P289); details: at 1 µM;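 note: mean inhibition of MST4 kinase activity, reported from the GSK PKIS inhibitor-set screening panel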
[2] = molecular target: Serine/threonine-protein kinase PAK 1 (Homo sapiens) (UniProt Q13153); details: at 0.1 µM
[3] = molecular target: Serine/threonine-protein kinase PAK 1 (Homo sapiens) (UniProt Q13153); details: at 1 µM
[4] = molecular target: Serine/threonine-protein kinase PAK 2 (Homo sapiens) (UniProt Q13177); details: at 0.1 µM
[5] = molecular target: Serine/threonine-protein kinase PAK 2 (Homo sapiens) (UniProt Q13177); details: at 1 µM
[6] = molecular target: Serine/threonine-protein kinase PAK 3 (Homo sapiens) (UniProt O75914); details: at 0.1 µM
[7] = molecular target: Serine/threonine-protein kinase PAK 3 (Homo sapiens) (UniProt O75914); details: at 1 µM
[8] = molecular target: Serine/threonine-protein kinase PAK 5 (Homo sapiens) (UniProt Q9P286); details: at 1 µM
[9] = molecular target: Serine/threonine-protein kinase PAK 6 (Homo sapiens) (UniProt Q9NQU5); details: at 0.1 µM;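 note: mean PAK6 inhibition reported from the GSK PKIS screen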
[10] = molecular target: Serine/threonine-protein kinase PAK 5 (Homo sapiens) (UniProt Q9P286); details: at 0.1 µM

Sequence of Serine/threonine-protein kinase PAK 3 (Homo sapiens) (O75914 whole entry, looked up): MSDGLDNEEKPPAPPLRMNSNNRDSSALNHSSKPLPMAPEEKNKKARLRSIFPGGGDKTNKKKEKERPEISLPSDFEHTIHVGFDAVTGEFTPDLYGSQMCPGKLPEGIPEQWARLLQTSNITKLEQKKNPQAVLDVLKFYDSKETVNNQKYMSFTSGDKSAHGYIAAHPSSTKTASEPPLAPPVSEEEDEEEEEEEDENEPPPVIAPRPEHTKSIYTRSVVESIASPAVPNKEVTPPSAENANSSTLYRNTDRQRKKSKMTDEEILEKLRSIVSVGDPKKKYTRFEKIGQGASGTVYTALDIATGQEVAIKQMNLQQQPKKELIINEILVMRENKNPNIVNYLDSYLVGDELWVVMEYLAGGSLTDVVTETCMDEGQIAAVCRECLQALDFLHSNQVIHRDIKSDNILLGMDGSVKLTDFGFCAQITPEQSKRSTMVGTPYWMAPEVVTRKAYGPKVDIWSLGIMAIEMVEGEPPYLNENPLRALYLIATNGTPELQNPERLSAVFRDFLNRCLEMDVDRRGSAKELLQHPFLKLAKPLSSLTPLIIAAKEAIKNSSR
Sequence of Serine/threonine-protein kinase PAK 1 (Homo sapiens) (Q13153 whole entry): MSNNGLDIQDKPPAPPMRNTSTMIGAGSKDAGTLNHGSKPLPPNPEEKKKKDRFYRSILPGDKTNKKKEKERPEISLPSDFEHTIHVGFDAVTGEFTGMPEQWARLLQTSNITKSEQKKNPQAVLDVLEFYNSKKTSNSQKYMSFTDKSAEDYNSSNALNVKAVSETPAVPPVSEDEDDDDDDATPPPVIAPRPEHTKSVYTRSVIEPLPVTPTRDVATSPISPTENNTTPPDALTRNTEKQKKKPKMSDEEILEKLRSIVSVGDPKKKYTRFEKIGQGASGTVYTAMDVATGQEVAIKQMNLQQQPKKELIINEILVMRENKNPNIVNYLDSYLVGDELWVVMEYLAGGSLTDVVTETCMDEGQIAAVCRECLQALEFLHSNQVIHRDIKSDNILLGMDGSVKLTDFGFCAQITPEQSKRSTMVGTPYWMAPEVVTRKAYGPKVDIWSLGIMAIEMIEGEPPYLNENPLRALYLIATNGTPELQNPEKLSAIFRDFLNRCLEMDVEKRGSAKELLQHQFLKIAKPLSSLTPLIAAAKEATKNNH
Sequence of Serine/threonine-protein kinase PAK 5 (Homo sapiens) (Q9P286 whole entry, looked up): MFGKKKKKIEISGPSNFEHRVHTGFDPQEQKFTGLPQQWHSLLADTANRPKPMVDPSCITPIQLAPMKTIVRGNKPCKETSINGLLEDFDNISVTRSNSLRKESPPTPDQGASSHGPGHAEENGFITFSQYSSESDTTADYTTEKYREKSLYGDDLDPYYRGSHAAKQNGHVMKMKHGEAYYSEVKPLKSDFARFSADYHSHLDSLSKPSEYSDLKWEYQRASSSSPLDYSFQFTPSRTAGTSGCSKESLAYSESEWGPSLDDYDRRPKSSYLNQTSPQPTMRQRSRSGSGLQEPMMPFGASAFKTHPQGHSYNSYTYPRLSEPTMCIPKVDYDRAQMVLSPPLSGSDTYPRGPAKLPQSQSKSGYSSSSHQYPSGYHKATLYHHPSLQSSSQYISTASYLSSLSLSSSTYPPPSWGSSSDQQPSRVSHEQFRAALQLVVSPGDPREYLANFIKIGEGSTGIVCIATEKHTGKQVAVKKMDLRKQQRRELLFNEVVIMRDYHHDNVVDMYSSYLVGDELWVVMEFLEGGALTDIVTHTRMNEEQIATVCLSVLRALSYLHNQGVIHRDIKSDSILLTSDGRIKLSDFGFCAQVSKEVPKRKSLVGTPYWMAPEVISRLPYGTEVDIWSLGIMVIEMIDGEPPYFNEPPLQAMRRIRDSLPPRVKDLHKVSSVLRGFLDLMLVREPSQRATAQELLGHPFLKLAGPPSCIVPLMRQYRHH
Sequence of Serine/threonine-protein kinase 26 (Homo sapiens) (Q9P289 2-416 limits assumed): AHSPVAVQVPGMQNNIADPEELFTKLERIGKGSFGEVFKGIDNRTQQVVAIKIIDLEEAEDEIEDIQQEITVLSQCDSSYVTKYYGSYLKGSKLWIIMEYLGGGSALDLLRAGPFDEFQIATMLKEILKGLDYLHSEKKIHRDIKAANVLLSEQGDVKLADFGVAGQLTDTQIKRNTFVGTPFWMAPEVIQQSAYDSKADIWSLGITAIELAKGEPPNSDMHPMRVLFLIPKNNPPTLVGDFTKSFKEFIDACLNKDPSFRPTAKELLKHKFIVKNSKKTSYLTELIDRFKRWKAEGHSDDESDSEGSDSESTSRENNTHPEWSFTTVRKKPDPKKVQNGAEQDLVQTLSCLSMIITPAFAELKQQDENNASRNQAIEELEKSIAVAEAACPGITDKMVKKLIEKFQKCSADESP
Sequence of Serine/threonine-protein kinase PAK 2 (Homo sapiens) (Q13177 whole entry): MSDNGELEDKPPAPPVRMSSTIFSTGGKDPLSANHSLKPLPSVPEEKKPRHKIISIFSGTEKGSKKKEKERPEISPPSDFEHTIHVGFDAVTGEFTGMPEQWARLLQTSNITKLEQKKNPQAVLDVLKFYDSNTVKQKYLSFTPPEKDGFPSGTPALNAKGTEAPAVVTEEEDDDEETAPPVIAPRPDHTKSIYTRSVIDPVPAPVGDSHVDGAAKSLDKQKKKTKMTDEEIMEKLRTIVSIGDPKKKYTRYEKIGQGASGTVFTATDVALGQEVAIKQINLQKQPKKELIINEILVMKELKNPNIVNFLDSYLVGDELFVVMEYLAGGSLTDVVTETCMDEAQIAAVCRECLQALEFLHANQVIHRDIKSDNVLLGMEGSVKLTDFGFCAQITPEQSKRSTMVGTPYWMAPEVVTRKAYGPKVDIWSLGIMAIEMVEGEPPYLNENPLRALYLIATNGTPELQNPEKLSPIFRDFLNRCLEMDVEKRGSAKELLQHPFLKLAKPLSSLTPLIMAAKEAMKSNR
Sequence of Serine/threonine-protein kinase PAK 6 (Homo sapiens) (Q9NQU5 whole entry, looked up): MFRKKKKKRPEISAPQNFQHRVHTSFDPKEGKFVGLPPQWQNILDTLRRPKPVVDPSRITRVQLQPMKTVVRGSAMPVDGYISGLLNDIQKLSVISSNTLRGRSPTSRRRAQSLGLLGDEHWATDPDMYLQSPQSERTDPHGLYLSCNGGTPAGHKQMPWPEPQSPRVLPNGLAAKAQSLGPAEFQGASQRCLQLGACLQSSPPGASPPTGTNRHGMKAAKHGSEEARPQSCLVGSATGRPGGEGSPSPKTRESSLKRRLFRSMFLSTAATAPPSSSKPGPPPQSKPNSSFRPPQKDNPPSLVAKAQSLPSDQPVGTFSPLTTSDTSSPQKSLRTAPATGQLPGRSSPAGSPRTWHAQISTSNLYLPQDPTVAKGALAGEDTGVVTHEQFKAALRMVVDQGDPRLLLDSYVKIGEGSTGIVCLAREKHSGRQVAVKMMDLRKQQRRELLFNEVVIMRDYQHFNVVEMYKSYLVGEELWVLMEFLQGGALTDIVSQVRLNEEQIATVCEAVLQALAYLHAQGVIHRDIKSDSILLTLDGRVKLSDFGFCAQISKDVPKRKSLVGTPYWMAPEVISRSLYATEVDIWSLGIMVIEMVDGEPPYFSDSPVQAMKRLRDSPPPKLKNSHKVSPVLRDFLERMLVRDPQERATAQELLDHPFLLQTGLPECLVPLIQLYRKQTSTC

SMILES | inhibition [1] [%] | inhibition [2] [%] | inhibition [3] [%] | inhibition [4] [%] | inhibition [5] [%] | inhibition [6] [%] | inhibition [7] [%] | inhibition [8] [%] | inhibition [9] [%] | inhibition [10] [%]
NS(=O)(=O)c1ccc(NC=C2C(=O)Nc3ccc4ncsc4c32)cc1 | 78.9 | 7.91 | 8.35 | 2.5 | 4.68 | 5.33 | 6.6 | 5.11 | 0.36 | –
COC(=O)Nc1nc2cc(Oc3ccc(NC(=O)Nc4cccc(Br)c4)cc3)ccc2[nH]1 | 9.97 | -0.8 | 6.23 | 0.73 | 0.39 | 2.85 | 2.59 | -0.7 | -5.52 | -1.29
CS(=O)(=O)Nc1cccc(-c2ccc3c(NC(=O)C4CC4)n[nH]c3c2)c1 | 1.22 | 2.69 | 3.3 | 0.99 | 0.37 | 0.48 | 1.23 | – | -7.16 | –
c1ccc(Cc2nc3ccc(Nc4ncnc5ccccc45)cc3[nH]2)cc1 | -0.26 | 4.28 | 3.15 | 2.47 | 2.26 | 3.68 | 4.32 | 7.77 | -3.41 | 5.6
Nc1nccc(-c2c(-c3ccc(F)cc3)nn3cc(C(F)(F)F)ccc23)n1 | 0.4 | 0.65 | 2.14 | -2.44 | -1.84 | -0.02 | -0.21 | -2.91 | 3.48 | –
NS(=O)(=O)c1ccc(N/N=C2\C(=O)Nc3ccc(Cl)cc32)cc1 | 13.4 | 3.14 | 5.51 | 0.72 | 1.37 | 3.71 | 5.15 | 3.28 | -3.69 | 4.18
CCCN1CCCC(c2ccc(Nc3nc(Nc4cc(F)ccc4C(N)=O)c4cc[nH]c4n3)c(OC)c2)C1 (stereo not drawn) | -1.5 | 7.38 | 9.12 | 2.49 | 3.33 | 4.64 | 5.56 | 6.67 | 2 | 1.21
Nc1nccc(C#Cc2cncnc2Nc2ccc(OCc3cccc(F)c3)c(Cl)c2)n1 | -8.32 | 6.18 | 3.97 | 1.6 | 2.31 | 0.29 | 3.37 | -3.56 | 5.51 | 3.29
CC(C)c1ccc2c(c1)NC(=O)/C2=N/Nc1ccc(S(N)(=O)=O)cc1 | 0.01 | -1.3 | 3.93 | -1.91 | -1.73 | -1.11 | 0.37 | -0.94 | -8.22 | -6.19
Cc1ccc2c(c1)/C(=N/Nc1ccc(S(N)(=O)=O)cc1)C(=O)N2 | 17.1 | -1.7 | 5.13 | 0.16 | -0.31 | 0.21 | -1.09 | – | -4.78 | -8.51
O=C1Nc2ccc(-c3cccnc3)cc2C1=Cc1cc(Br)c(O)c(Br)c1 | 36 | 6.15 | 6.31 | 2.5 | 2.17 | 4.09 | 4.77 | -0.35 | -0.06 | 0.53
CCn1c(-c2nonc2N)nc2ccc(F)cc21 | 3.36 | 12 | 11.2 | 3.1 | 3.8 | 7.78 | 6.52 | – | 2.06 | -1.6
COc1cccc(-n2ncc3c(N/N=C/c4ccc(S(C)(=O)=O)cc4)ncnc32)c1 | 2.58 | 2.37 | 3.02 | -0.07 | -0.47 | 0.46 | 1.53 | 10.1 | -8.81 | 2.27
CN(C)CCCn1c(-c2nonc2N)nc2cnccc21 | -1.75 | 6.36 | 9.52 | 1.48 | 2.17 | 4.61 | 5.23 | -5.06 | 7.58 | –
COc1cc(/C=N/Nc2ncnc3c2cnn3C(C)C)ccc1O | 3.49 | 3.62 | 2.53 | -0.56 | -0.45 | -3.86 | 1.26 | 4.69 | -0.32 | –
CCS(=O)(=O)c1ccc(OC)c(Nc2ncc(-c3cccc(OC)c3)o2)c1 | -4.12 | 2.01 | 5.71 | 2.79 | 1.98 | 3.24 | 2.36 | -1.57 | -4.37 | 6.72
ON=C1CCc2cc(-c3nc(C4CCNCC4)[nH]c3-c3ccncc3)ccc21 | -1.63 | 2.01 | 2.16 | -0.65 | -0.29 | -0.94 | -0.23 | – | 0.23 | –

SMILES | inhibition [1] [%] | inhibition [2] [%] | inhibition [3] [%] | inhibition [4] [%] | inhibition [5] [%] | inhibition [6] [%] | inhibition [7] [%] | inhibition [8] [%] | inhibition [9] [%] | inhibition [10] [%]
Cc1cc(Cl)cc2c1NC(=O)C2=NNc1ccc(S(N)(=O)=O)cc1 | -0.49 | 0.68 | 1.71 | 1.05 | 0.72 | 3.63 | 4.8 | -1.19 | 2.65 | -4.18
CN(C)C(=O)O[C@@H]1CN[C@@H](C#Cc2cc3ncnc(Nc4ccc(OCc5cccc(F)c5)c(Cl)c4)c3s2)C1 | 0.17 | 1.48 | 2.04 | 0.43 | -0.42 | 0.58 | -0.38 | – | 2.87 | -5.8
CC(C)c1ccc(Nc2nccc(-c3cnn4ncccc34)n2)cc1 | 2.8 | 2.05 | 3.55 | 1.06 | 0.9 | 1.95 | 2.33 | 2.48 | -6.25 | -3.7
CN(c1ccc(NC(=O)Nc2ccc(OC(F)(F)F)cc2)cc1)c1ccnc(Nc2cccc(S(N)(=O)=O)c2)n1 | -3.21 | 1.61 | -0.37 | 0.53 | -1.63 | 2.32 | 0.7 | 1.16 | -3.33 | -3.24
COc1cc2ncnc(Nc3ccc(C)c(O)c3)c2cc1OC | -1.08 | 6.98 | 7.41 | 1.81 | 2.35 | 5.88 | 5.36 | 7.08 | -1.14 | 0.51
N#Cc1c(NC(=O)c2ccccc2F)sc2c1CCCC2 | 1.28 | -3.89 | 1.46 | -2.11 | -1.55 | -2.48 | -1.16 | -0.86 | 2.44 | -5.99
C[C@@H](Oc1cc(-n2cnc3ccc(OC[C@@H](O)CO)cc32)sc1C(N)=O)c1ccccc1Cl | 1.05 | -2.19 | 1.45 | -2.74 | -0.42 | -2.28 | -0.49 | -4.24 | -7.41 | -7.17
O=C(Nc1ccc(Oc2ccc3[nH]c(NC(=O)c4ccco4)nc3c2)cc1)Nc1cc(C(F)(F)F)ccc1F | 0.33 | -2.95 | -0.15 | 0.17 | 0.57 | -0.21 | 0.34 | 6.36 | 2.79 | 6.4
C[C@@H](Oc1cc(-n2cnc3ccc(OCC4CCN(C)CC4)cc32)sc1C(N)=O)c1ccccc1C(F)(F)F | – | -2.64 | 0.44 | -1.54 | -2.14 | -1.81 | 0.3 | -1.92 | 1.47 | -2.43
COC(=O)c1cncc(/C=C/c2c(C)cc(O)cc2C)c1 | -1.43 | 4.61 | 0.91 | 2.48 | 0.99 | 4.48 | 4.33 | 2.77 | 1.5 | 9.23
FC(F)(F)c1ccc(-c2nn3ncccc3c2-c2ccnc(Nc3ccc4c(c3)OCCO4)n2)cc1 | 7.92 | 4.61 | 0.84 | 1.32 | 1.42 | 3.69 | 4.75 | 11.3 | 9.3 | 6.24
Cc1nc(-c2ccccc2)n2nc(NCCCN3CCOCC3)ncc12 | 0.4 | 2.24 | 6.68 | 0.56 | 0.27 | 1.98 | 4.33 | 1.28 | -9.04 | 1.91
OCc1ccc(-c2nc(-c3ccccn3)c(-c3ccc4c(c3)OCO4)[nH]2)cc1 | -2.75 | 3.25 | 7.25 | 2.61 | 2.79 | 4.79 | 5.17 | 0.71 | 3.79 | 1.77
COc1ccc2ncnc(Nc3ccc(OCc4ccccc4)cc3)c2c1 | -1.42 | 0.31 | 3.44 | -0.61 | 0.47 | 2.33 | 2.78 | -2.45 | -7.36 | -6.57
NS(=O)(=O)c1ccc(Nc2cc(-c3cccc(O)c3)n[nH]2)cc1 | -4.6 | 9.49 | 7.81 | 3.22 | 2.59 | 6.66 | 6.8 | -6.9 | -0.89 | 3.04
NS(=O)(=O)c1cccc(-c2cc3ccncc3cc2OCc2ccccc2)c1 | -3.77 | 7.59 | 6.92 | 3.01 | 2.6 | 4.78 | 7.31 | -0.51 | -0.02 | -0.43

Reference: ChEMBL document CHEMBL1961873, “Compounds: GSK PKIS; Assays: Nanosyn kinase panel” (2012)
